Assay [1] can be described thus: ATG_TAL_CIS: Attagene CIS-FACTORIAL HepG2 Assay for human TAL Basal Promoter (AID 2282966; active means hit-call score of the fitted dose curve at least 0.9, where 1 is the maximum; inactive means score below 0.9;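 further: background control endpoint measuring basal TAL promoter reporter mRNA not a specific factor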). Conditions: HepG2 Attagene cis-factorial TAL promoter reporter; actives raise or lower the signal. A digest of the protocol:
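HepG2, transient MRTU transfection, 24 h compound exposure; RNA → oligo(dT) RT → PCR → 6-FAM primer extension → HpaI digest → CE fluorescence. Bidirectional curve fit vs DMSO. Background-control readout.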

Assay [2] is described as follows: ATG_TGFb_CIS: Attagene CIS-FACTORIAL HepG2 Assay for human Transforming Growth Factor (TGF) (AID 2282967; active means hit-call score of the fitted dose curve at least 0.9, where 1 is the maximum; inactive means score below 0.9). Conditions: HepG2 Attagene CIS TGFb reporter, mRNA transcription; actives raise or lower the signal. A digest of the protocol:
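Endogenous TGFB1-linked transcription factor activity read as reporter mRNA via RT-PCR and capillary electrophoresis, 24 h after dosing transiently transfected HepG2 cells. Gain or loss of signal fitted relative to DMSO.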

A short description of assay [3]: ATG_VDRE_CIS: Attagene CIS-FACTORIAL HepG2 Assay for human Vitamin D Receptor Element (VDRE) (AID 2282968; active means hit-call score of the fitted dose curve at least 0.9, where 1 is the maximum; inactive means score below 0.9). Particulars: HepG2 VDRE cis-reporter transcription, actives raise or lower the signal. A digest of the protocol:
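Readout is VDRE-driven reporter mRNA reflecting endogenous factor activity in human HepG2 cells, sampled 24 h post-dose. Quantification used labelled RT-PCR products separated by capillary electrophoresis; bidirectional analysis relative to DMSO.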

The target of assay [4] is Nuclear receptor subfamily 1 group I member 3 (Homo sapiens) (UniProt Q14994). The assay is described as follows: ATG_CAR_TRANS: Attagene TRANS-FACTORIAL HepG2 Assay for human Constitutive Androstane Receptor (CAR) (AID 2282969).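 Further: activators raise reporter mRNA above DMSO so AC50 marks induction.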 Particulars: HepG2 Attagene TRANS-FACTORIAL CAR reporter. The gist of the method: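 Signal is reporter mRNA induction relative to DMSO, measured 24 h after dosing by RT-PCR with fluorescent primer extension and capillary electrophoresis. Human HepG2 liver cells carried transiently transfected chimeric NR-Gal4/GAL4-UAS reporter constructs.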

The target of assay [5] is X-box-binding protein 1 (Homo sapiens) (UniProt P17861). The assay is described as follows: ATG_Xbp1_CIS: Attagene CIS-FACTORIAL HepG2 Assay for human X-box Binding Protein 1 (XBP1) (AID 2282972; active means hit-call score of the fitted dose curve at least 0.9, where 1 is the maximum; inactive means score below 0.9). Conditions: HepG2 XBP1 cis-element reporter, Attagene multiplex; actives raise or lower the signal. A digest of the protocol: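 Reporter transcripts were quantified by RT-PCR with fluorescent primer extension and capillary electrophoresis after 24 h chemical exposure. Cells: transiently transfected HepG2 carrying cis-regulated reporter constructs; data fitted bidirectionally relative to DMSO.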

A short description of assay [6]: ATG_GAL4_TRANS: Attagene TRANS-FACTORIAL HepG2 Assay for GAL4 (Internal Marker) (AID 2282976). Particulars: HepG2 Attagene TRANS GAL4 internal marker reporter. A digest of the protocol: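 RT-PCR/capillary electrophoresis readout of reporter mRNA. HepG2, transient MRTU transfection (GAL4-UAS reporters), 24 h compound exposure. Background-control endpoint, positive direction vs DMSO baseline.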

The target of assay [7] is Oxysterols receptor LXR-alpha (Homo sapiens) (UniProt Q13133). Put plainly: ATG_LXRa_TRANS: Attagene TRANS-FACTORIAL HepG2 Assay for human Liver X Receptor alpha (LXRa) (AID 2282980). Particulars: HepG2 Attagene TRANS reporter, LXRa transactivation. The gist of the method:
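Read-out: reporter transcript levels by RT-PCR plus capillary electrophoresis, fluorescence intensity. Transiently transfected HepG2, exogenous NR-GAL4 chimera, GAL4-UAS reporters; 24 h compound exposure. Activity = increase over DMSO negative control.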

The nature of assay [8]: ATG_M_06_TRANS: Attagene TRANS-FACTORIAL HepG2 Assay for M06 Transcription Factor (Internal Marker) (AID 2282983). Conditions: HepG2 Attagene TRANS M06 internal marker reporter. A digest of the protocol: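 Read-out: fluorescent reporter cDNA fragments resolved by capillary electrophoresis after RT-PCR and HpaI cut. Source cells were HepG2 carrying transfected multi-reporter GAL4 constructs, dosed 24 h. Increase over DMSO control analysed.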

A short description of assay [9]: ATG_M_32_TRANS: Attagene TRANS-FACTORIAL HepG2 Assay for M32 Transcription Factor (Internal Marker) (AID 2282984).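 Further: transcript level of a background control reporter unit measured by RT-PCR and capillary electrophoresis.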 Particulars: HepG2 Attagene TRANS M32 internal marker reporter. The gist of the method: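 Internal background reporter in transfected HepG2: after 24 h chemical exposure, RNA reverse-transcribed, reporter cDNA amplified, fluorescently labelled and HpaI-cut, then sized by capillary electrophoresis. Gain of signal fitted against DMSO control.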

Assay [10] has as its target Transcriptional activator Myb (Homo sapiens) (UniProt P10242). Put plainly: ATG_Myb_CIS: Attagene CIS-FACTORIAL HepG2 Assay for human Myeloblastosis (Myb) Proto-Oncogene Transcription Factor (AID 2282986; active means hit-call score of the fitted dose curve at least 0.9, where 1 is the maximum; inactive means score below 0.9). Conditions: HepG2 Attagene CIS-FACTORIAL Myb reporter transcription; actives raise or lower the signal. The gist of the method: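 Transiently transfected HepG2 cells carrying a multiplexed cis-promoter reporter set report endogenous Myb activity after 24 h compound exposure. Reporter mRNA is read by RT-PCR with capillary electrophoresis of fluorescent products, fitted bidirectionally against DMSO.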

For assay [11], the target named is Nuclear respiratory factor 1 (Homo sapiens) (UniProt Q16656). The assay is described as follows: ATG_NRF1_CIS: Attagene CIS-FACTORIAL HepG2 Assay for human Nuclear Respiratory Factor 1 (NRF1) Orphan Gene (AID 2282987; active means hit-call score of the fitted dose curve at least 0.9, where 1 is the maximum; inactive means score below 0.9). Conditions: HepG2 NRF1 cis-element reporter, Attagene multiplex; actives raise or lower the signal. A digest of the protocol: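 HepG2 cells transiently transfected with multiple cis-regulated reporter units, exposed 24 h. Reporter mRNAs measured by RT-PCR, fluorescent labelling, HpaI digestion and capillary electrophoresis; bidirectional fitting against DMSO.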

Assay [12] is described as follows: ATG_NFI_CIS: Attagene CIS-FACTORIAL HepG2 Assay for human Nuclear Factor I (NFI) (AID 2282989; active means hit-call score of the fitted dose curve at least 0.9, where 1 is the maximum; inactive means score below 0.9). Particulars: HepG2 cis-regulatory reporter, NFI response element transcription; actives raise or lower the signal. The gist of the method: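 Reporter transcripts were measured by RT-PCR with fluorescent primer extension and capillary electrophoresis 24 h post-treatment. HepG2 cells carried transiently transfected cis-regulated reporter constructs reporting endogenous factor activity; gain or loss fitted against DMSO baseline.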

For assay [13], the target named is Steroid hormone receptor ERR1 (Homo sapiens) (UniProt P11474). Put plainly: ATG_ERRa_TRANS: Attagene TRANS-FACTORIAL HepG2 Assay for human Estrogen-Related Receptor alpha (ERRa) (AID 2282971). Conditions: HepG2 Attagene TRANS reporter, ERRa transactivation. The gist of the method:
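Transfected HepG2, 24 h dosing, ERRa-Gal4 chimera driving GAL4-UAS reporter. Readout: reporter mRNA via RT-PCR plus capillary electrophoresis (fluorescence). Positive direction vs DMSO control.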

Assay [14] can be described thus: ATG_M_19_TRANS: Attagene TRANS-FACTORIAL HepG2 Assay for M19 Transcription Factor (Internal Marker) (AID 2282974). Conditions: HepG2 Attagene TRANS-FACTORIAL M19 internal marker reporter. The gist of the method:
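HepG2 transiently transfected with GAL4-UAS multiplex reporter constructs, exposed 24 h; reporter RNA quantified by RT-PCR, 6-FAM labeling, HpaI digestion and capillary electrophoresis; internal background marker fitted upward versus DMSO.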

The target in assay [15] is Estrogen-related receptor gamma (Homo sapiens) (UniProt P62508). The assay is described as follows: ATG_ERRg_TRANS: Attagene TRANS-FACTORIAL HepG2 Assay for human Estrogen-Related Receptor gamma (ERRg) (AID 2282977).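 Further: hits increase reporter signal over DMSO so potencies reflect activators.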 Particulars: HepG2 Attagene TRANS reporter, ERRg transactivation. The gist of the method:
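Exogenous NR-Gal4 chimera activity measured as reporter transcript induction after 24 h in transiently transfected HepG2 cells. RNA reverse-transcribed, PCR-amplified, 6-FAM-labelled and resolved by capillary electrophoresis; increase over DMSO baseline.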

For assay [16], the target named is Glucocorticoid receptor (Homo sapiens) (UniProt P04150). The assay is described as follows: ATG_GR_TRANS: Attagene TRANS-FACTORIAL HepG2 Assay for human Glucocorticoid Receptor (GR) (AID 2282978).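 Further: activators score as hits since higher reporter transcript over DMSO is fitted.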 Particulars: HepG2 Attagene TRANS GR reporter, mRNA transcription. A digest of the protocol:
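HepG2 cells transiently transfected with GAL4-UAS reporter units and exogenous GR-Gal4 chimera, dosed 24 h. Reporter mRNA by RT-PCR, FAM labeling, HpaI digest and capillary electrophoresis; gain-of-signal fit versus DMSO.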

Assay [17] deals with Hepatocyte nuclear factor 4-alpha (Homo sapiens) (UniProt P41235). The assay is described as follows: ATG_HNF4a_TRANS: Attagene TRANS-FACTORIAL HepG2 Assay for human Hepatocyte Nuclear Factor 4 alpha (HNF4a) (AID 2282982). Particulars: HepG2 HNF4a transactivation reporter, mRNA readout. A digest of the protocol: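 Activity of an exogenous HNF4a–Gal4 fusion scored as induced GAL4-UAS reporter transcripts after 24 h chemical exposure of transfected human HepG2 cells. Read-out via RT-PCR with 6-FAM labelling and capillary electrophoresis; rise over DMSO baseline.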

The target in assay [18] is Bile acid receptor (Homo sapiens) (UniProt Q96RI1). The assay is described as follows: ATG_FXR_TRANS: Attagene TRANS-FACTORIAL HepG2 Assay for Farnesoid X Receptor (FXR) (AID 2282979).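 Further: hits raise reporter mRNA above DMSO so AC50 marks FXR activation.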 Particulars: HepG2 Attagene TRANS FXR-GAL4 reporter transcription. A digest of the protocol:
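Read-out: fluorescent reporter transcripts quantified by capillary electrophoresis after RT-PCR of total RNA. Source cells were HepG2 transiently carrying chimeric NR-GAL4 plus GAL4-UAS reporter units, dosed 24 h. Activity fitted upward relative to DMSO baseline.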

In assay [19] the target is Nuclear receptor subfamily 4 group A member 2 (Homo sapiens) (UniProt P43354). Put plainly: ATG_NURR1_TRANS: Attagene TRANS-FACTORIAL HepG2 Assay for human Nuclear Receptor Related Protein 1 (NURR1) (AID 2282985). Particulars: HepG2 Attagene TRANS reporter, mRNA readout. The gist of the method:
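Reporter transcript induction, measured by RT-PCR with fluorescent labelling, HpaI digestion and capillary electrophoresis, after 24 hr dosing of human HepG2 cells transiently expressing an exogenous NR-Gal4 fusion with GAL4-UAS-driven reporters; DMSO as baseline.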

The target of assay [20] is Oxysterols receptor LXR-beta (Homo sapiens) (UniProt P55055). Put plainly: ATG_LXRb_TRANS: Attagene TRANS-FACTORIAL HepG2 Assay for human Liver X Receptor beta (LXRb) (AID 2282981). Particulars: HepG2 Attagene TRANS GAL4-LXRb reporter, mRNA. The gist of the method:
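After 24 h chemical treatment of transfected HepG2 cells carrying exogenous NR-Gal4 chimeras, reporter mRNA was quantified by fluorescent RT-PCR and capillary electrophoresis; activity taken as increase over DMSO controls.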

Inconclusive results are not listed. The source made the active and inactive calls. How the source made its calls, unless noted: active means hit-call score of the fitted dose curve at least 0.9, where 1 is the maximum; inconclusive means response in the unintended direction; inactive means score below 0.9.

Sequence of Glucocorticoid receptor (Homo sapiens) (P04150 whole entry, looked up, the tested form may be a part): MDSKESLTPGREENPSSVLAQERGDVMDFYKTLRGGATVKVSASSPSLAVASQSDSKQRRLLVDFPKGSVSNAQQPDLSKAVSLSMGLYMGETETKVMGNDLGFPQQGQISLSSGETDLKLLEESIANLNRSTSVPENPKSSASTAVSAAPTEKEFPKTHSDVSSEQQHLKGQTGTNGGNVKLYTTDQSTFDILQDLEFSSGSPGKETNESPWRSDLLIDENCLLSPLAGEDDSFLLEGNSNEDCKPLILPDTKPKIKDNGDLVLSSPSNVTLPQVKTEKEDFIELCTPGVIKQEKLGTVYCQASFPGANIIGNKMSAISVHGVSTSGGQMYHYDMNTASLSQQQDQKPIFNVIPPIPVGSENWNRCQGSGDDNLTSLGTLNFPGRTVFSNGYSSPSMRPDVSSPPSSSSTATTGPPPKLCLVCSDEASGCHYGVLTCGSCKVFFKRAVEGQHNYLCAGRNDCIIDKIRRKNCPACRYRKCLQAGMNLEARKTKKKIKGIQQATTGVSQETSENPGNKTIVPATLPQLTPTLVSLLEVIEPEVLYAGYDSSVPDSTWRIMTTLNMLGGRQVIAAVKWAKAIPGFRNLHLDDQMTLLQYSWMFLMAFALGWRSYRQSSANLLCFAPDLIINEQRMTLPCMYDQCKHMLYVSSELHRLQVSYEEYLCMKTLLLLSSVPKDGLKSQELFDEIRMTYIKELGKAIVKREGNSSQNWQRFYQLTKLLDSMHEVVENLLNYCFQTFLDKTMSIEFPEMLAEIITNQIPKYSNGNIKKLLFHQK
Sequence of Oxysterols receptor LXR-alpha (Homo sapiens) (Q13133 whole entry, looked up, the tested form may be a part): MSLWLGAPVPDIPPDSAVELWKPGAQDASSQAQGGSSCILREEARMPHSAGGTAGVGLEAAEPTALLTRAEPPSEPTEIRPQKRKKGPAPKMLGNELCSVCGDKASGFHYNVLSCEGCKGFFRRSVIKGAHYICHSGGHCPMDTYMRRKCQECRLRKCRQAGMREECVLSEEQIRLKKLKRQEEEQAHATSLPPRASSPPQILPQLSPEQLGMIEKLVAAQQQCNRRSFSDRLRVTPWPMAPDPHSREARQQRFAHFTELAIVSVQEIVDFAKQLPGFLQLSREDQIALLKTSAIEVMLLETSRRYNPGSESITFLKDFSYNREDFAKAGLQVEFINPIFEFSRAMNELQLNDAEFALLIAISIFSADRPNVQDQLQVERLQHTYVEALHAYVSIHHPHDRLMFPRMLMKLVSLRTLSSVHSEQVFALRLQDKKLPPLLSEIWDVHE
Sequence of Nuclear respiratory factor 1 (Homo sapiens) (Q16656 whole entry, looked up): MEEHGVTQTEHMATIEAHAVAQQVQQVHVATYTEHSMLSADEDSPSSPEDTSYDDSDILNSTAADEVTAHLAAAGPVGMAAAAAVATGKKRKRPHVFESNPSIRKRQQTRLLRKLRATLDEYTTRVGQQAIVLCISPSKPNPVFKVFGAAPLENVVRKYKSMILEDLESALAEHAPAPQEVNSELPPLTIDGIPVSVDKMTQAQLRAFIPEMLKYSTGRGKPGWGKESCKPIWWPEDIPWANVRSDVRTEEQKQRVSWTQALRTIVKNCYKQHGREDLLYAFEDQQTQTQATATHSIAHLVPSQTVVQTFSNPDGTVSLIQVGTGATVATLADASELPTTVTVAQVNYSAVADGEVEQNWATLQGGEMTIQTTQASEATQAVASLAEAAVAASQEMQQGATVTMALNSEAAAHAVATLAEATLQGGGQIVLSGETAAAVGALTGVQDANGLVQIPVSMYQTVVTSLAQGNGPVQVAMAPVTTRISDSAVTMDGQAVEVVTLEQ
Sequence of Transcriptional activator Myb (Homo sapiens) (P10242 whole entry, looked up): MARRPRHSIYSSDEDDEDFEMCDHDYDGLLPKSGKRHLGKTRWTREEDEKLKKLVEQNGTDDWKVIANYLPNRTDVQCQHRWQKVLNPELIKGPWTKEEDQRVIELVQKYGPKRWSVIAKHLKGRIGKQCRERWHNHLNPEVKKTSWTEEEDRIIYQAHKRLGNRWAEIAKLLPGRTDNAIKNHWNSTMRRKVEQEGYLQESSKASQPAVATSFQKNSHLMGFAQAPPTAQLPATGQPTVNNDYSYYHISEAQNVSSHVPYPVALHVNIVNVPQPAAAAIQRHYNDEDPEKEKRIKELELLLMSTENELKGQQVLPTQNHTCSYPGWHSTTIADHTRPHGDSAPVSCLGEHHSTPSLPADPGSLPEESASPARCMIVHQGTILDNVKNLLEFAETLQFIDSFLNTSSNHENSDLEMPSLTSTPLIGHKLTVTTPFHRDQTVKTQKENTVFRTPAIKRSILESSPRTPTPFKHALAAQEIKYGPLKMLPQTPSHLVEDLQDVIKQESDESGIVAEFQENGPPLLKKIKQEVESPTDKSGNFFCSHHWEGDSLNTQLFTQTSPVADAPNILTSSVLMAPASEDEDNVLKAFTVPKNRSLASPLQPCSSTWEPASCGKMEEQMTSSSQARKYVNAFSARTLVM
Sequence of Estrogen-related receptor gamma (Homo sapiens) (P62508 whole entry, looked up, the tested form may be a part): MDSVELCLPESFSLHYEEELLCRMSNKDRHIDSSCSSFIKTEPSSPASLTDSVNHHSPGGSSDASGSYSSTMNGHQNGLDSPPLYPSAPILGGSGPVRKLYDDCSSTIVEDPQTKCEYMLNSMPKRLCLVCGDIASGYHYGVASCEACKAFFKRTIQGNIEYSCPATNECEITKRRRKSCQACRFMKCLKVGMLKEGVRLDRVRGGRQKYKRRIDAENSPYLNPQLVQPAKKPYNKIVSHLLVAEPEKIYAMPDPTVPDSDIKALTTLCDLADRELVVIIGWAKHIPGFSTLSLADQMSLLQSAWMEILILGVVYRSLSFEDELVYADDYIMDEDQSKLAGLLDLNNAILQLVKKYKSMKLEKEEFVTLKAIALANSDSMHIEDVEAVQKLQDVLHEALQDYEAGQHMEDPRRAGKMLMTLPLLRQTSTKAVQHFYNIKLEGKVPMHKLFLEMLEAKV
Sequence of X-box-binding protein 1 (Homo sapiens) (P17861 whole entry, looked up): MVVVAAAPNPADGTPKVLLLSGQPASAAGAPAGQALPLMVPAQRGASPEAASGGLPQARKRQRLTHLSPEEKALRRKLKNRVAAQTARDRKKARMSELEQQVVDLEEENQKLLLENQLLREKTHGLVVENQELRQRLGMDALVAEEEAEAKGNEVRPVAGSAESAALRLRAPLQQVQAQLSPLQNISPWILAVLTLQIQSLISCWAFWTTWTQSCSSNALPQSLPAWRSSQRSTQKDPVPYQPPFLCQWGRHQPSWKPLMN
Sequence of Steroid hormone receptor ERR1 (Homo sapiens) (P11474 whole entry, looked up, the tested form may be a part): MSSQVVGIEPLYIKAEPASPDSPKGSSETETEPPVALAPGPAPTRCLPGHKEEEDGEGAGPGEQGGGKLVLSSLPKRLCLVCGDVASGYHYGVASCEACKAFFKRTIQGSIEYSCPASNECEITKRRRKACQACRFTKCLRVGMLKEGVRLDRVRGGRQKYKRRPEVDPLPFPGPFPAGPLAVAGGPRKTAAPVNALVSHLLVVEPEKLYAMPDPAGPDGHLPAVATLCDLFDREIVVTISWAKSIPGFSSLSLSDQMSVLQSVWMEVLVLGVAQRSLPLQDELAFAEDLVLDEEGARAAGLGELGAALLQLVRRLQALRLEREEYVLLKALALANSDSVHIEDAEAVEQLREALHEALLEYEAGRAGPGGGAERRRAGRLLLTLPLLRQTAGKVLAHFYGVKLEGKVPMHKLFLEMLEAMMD
Sequence of Nuclear receptor subfamily 1 group I member 3 (Homo sapiens) (Q14994 whole entry, looked up, the tested form may be a part): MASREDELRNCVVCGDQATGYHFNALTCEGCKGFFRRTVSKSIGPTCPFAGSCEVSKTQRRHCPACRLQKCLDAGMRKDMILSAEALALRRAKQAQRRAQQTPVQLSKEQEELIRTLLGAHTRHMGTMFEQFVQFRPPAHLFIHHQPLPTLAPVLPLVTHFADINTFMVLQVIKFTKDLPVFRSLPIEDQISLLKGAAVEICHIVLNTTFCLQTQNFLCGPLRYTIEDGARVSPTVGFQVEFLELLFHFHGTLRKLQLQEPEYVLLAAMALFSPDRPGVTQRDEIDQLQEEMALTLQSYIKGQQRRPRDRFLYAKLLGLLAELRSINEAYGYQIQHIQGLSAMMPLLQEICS
Sequence of Bile acid receptor (Homo sapiens) (Q96RI1 whole entry, looked up, the tested form may be a part): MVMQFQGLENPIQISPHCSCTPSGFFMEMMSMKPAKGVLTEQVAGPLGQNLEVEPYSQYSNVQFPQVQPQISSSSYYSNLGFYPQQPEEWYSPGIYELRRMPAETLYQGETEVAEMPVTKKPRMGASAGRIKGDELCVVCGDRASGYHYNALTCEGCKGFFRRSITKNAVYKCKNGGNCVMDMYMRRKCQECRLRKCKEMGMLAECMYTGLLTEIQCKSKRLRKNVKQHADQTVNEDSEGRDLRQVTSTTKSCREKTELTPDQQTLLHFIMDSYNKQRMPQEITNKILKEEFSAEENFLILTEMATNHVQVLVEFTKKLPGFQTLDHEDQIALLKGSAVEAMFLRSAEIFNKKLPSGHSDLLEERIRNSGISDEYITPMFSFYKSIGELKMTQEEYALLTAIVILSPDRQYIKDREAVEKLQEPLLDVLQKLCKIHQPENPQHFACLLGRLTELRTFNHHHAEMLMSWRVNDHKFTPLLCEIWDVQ
Sequence of Hepatocyte nuclear factor 4-alpha (Homo sapiens) (P41235 whole entry, looked up, the tested form may be a part): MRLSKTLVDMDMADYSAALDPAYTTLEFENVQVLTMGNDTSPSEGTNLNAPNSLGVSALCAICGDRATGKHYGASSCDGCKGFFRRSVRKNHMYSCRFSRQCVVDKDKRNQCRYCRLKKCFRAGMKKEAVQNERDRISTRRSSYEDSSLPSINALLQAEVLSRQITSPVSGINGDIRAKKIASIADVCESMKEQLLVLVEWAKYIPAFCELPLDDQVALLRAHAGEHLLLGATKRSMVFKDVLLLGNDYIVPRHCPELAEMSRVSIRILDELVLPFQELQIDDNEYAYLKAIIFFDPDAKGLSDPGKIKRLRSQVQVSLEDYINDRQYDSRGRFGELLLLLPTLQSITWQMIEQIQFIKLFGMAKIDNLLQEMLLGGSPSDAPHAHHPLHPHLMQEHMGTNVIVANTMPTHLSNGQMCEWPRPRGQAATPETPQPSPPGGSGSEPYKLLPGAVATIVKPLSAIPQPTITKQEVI

For the compound `CC1(C)CCC[C@]2(C)[C@H]3CCO[C@]3(C)CC[C@@H]12`, the call in assay [1], in assay [2], in assay [3], in [4], in assay [5] and in [6] was inactive. The compound was called inactive in [7], in [8], in assay [9], in assay [10], in assay [11] and in assay [12].
Regarding `CN1CCOCC1`, the result in assay [1], in assay [2], in assay [3], in assay [13], in [5] and in assay [14] was inactive. Besides, the compound was called inactive in assay [6], in [15], in assay [16], in assay [7], in assay [9] and in assay [10]. The compound was called inactive in [11] and in assay [12].
Take `CCCN(CCC)S(=O)(=O)c1ccc(C(=O)O)cc1`: the result in [1], in assay [2], in assay [3], in assay [13], in assay [5] and in assay [14] was inactive. Also, the call in assay [15], in assay [16], in assay [17], in assay [9], in assay [10] and in assay [11] was inactive.
With `C1CCOC1`, the result in assay [1], in assay [2], in assay [3], in assay [13], in assay [5] and in assay [14] was inactive. The call in [6], in assay [15], in assay [16], in assay [18], in assay [17] and in assay [8] was inactive. Moreover, the compound was called inactive in assay [9], in assay [19], in [10] and in [11].
The term AC50 denotes the concentration at which the activity in the assay is half-maximal. `CC(C)(C)C1=CC(=O)C(C(C)(C)C)=CC1=O`: the compound was classed as inactive in assay [1], in assay [2], in assay [5], in assay [15], in [18] and in assay [7]. In addition, the call in assay [20], in assay [8], in assay [10] and in [11] was inactive. The concentration at half-maximal activity (AC50) in assay [3] is 19.7 µM (active); in assay [4], 20.1 µM (active); in assay [19], 74 µM (active).
